Experimental data: PubChem BioAssay (NCATS)
Results filed as inconclusive are left out. Unmarked numbers belong to inactive results. The call rests on the fitted dose curve; in most records, active means well fitted inhibition curve with a large enough effect; inconclusive means small, poorly fitted or top-dose-only effect; inactive means flat fitted curve, though single readings scatter.

molecular target: Calcium and integrin-binding protein 1 (Homo sapiens) (UniProt Q99828); test: Primary qHTS for Identification of Calcium Integrin Binding Protein 1 (CIB1) Competitor (AID 1508620); conditions: CIB1-GST / FITC-alphaIIb peptide fluorescence polarization; series mostly up to 114 µM; activity change, negative = inhibition: at the top concentration;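 further: GST tagged CIB1 binding a fluorescein labelled alphaIIb integrin peptide tracer; top concentration of the series differs between compounds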
Procedure, shortened: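 Fluorescence polarization competition: CIB1-GST (1 uM final) preincubated with compound 15 min at room temperature, then FITC-labeled alphaIIb peptide (100 nM final) added for another 15 min. Polarization read at Ex 480/Em 540.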
On the % scale 0 is the no-effect control and ±100 the full control effect.

Sequence of Calcium and integrin-binding protein 1 (Homo sapiens) (Q99828 whole entry, looked up): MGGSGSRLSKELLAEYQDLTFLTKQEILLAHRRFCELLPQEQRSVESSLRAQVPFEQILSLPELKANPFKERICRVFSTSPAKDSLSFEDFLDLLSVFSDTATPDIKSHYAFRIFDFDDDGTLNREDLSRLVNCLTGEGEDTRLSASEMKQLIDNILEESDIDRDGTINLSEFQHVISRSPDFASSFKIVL

Compound | activity change, negative = inhibition
COc1cc(NC(=O)c2cccc(-n3cc(NC(=O)Nc4cccc(C)c4)cn3)c2)cc(OC)c1OC | 1.83%
O=C(NCc1ccccc1)c1ccc2c(=O)n(-c3cccc(C(F)(F)F)c3)c(=S)[nH]c2c1 | 6.99%
CCc1cccc(CC)c1-n1c(C=C(C)C)c(C(=O)N2CCNCC2)cc(-c2nc(-c3ccc(C(F)(F)F)cc3)cs2)c1=O | 2.31% [at 57.7 µM]
C=C1C(=O)OC2/C=C(\CO)CC/C=C(\C=O)C(O)C(OC(=O)C(C)CC)C12 (centres undefined) | -6.73% [at 57.7 µM]
C=C1CCC2[C@](C)(CCC[C@@]2(C)C=O)[C@H]1CC/C(C)=C/CO (some centres undefined) | -0.479%
CCCSc1nc(N[C@@H]2C[C@H]2c2ccc(F)c(F)c2)c2nnn([C@@H]3C[C@H](OCCO)[C@@H](O)[C@H]3O)c2n1 | -25.3%
CCN(Cc1ccccc1)C(=O)Cn1c(=O)n(C)c2cnc(-c3ccccc3)nc21 | 3.65%
C/C(=C\CO[C@@H]1O[C@H](CO[C@H]2OC[C@](O)(CO)[C@H]2O)[C@@H](O)[C@H](O)[C@H]1O)C(C)(C)O | 5.11% [at 57.7 µM]
CO[C@@H]1CC(OC2CCC3(C)C(CCC45CCC(C6=CC(=O)OC6)C(C)(CCC43)C5=O)C2)O[C@H](C)[C@@H]1O[C@@H]1O[C@H](CO[C@@H]2O[C@H](CO)[C@@H](O)[C@H](O)[C@H]2O)[C@@H](O)[C@H](O)[C@H]1O (some centres undefined) | -2.4% [at 30.2 µM]
NC(=O)c1ccccc1Nc1ccnc(Nc2cccc(O)c2)n1 | 0.55%
CC(=O)NC(C)c1cnc(-c2cnc(Oc3ccc(OC(C)C)cc3)s2)s1 (centres undefined) | -5.49%
C=CC(=O)Nc1ccc2ncnc(Nc3cccc(Br)c3)c2c1 | 33.7%
COc1cc(/C=C2\CCCN([C@@H](C)c3ccc(F)cc3)C2=O)ccc1-n1cnc(C)c1 | 0.847%
OC[C@H]1O[C@@H](OC/C=C/c2ccc(O)cc2)[C@H](O)[C@@H](O)[C@@H]1O | 0.143% [at 57.7 µM]
Cc1cc(OCCCS(C)(=O)=O)cc(C)c1-c1cccc(COc2ccc3c(c2)OCC3CC(=O)O)c1 (centres undefined) | -7.14%
C=C1C(=O)OC2/C=C(\COC(C)=O)CC/C=C(\C=O)CC(OC(=O)C(C)CC)C12 (centres undefined) | 2.02% [at 57.7 µM]
CC(C)CCNC(=O)c1ccc2c(c1)nc(Nc1n[nH]c3ccc(-c4ccccc4OC(F)(F)F)cc13)n2C1CCC(O)CC1 (centres undefined) | -2.07%
C=C1CC[C@@H]2[C@](C)(CO)[C@H](O)CC[C@@]2(C)[C@@H]1CC(=O)C1=CCOC1=O | 5.11% [at 57.7 µM]
CC(C)(C)c1ccc(C(=O)Nc2cc(Cl)c(Br)cc2C(=O)O)cc1 | -7.98%
CC(O)(C(=O)C1CC1(CO)COC1OC(CO)C(O)C(O)C1O)C1C(O)CC2C3CC=C4CC(O)CC(O)C4(C)C3C(O)CC21C (centres undefined) | 1.47% [at 30.2 µM]

Compound | activity change, negative = inhibition
COc1cc(C(=O)O)ccc1NC(=O)C1NC(CC(C)(C)C)C(C#N)(c2ccc(Cl)cc2F)C1c1cccc(Cl)c1F (centres undefined) | 17%
CC(C)(C)C1CCN(C(=O)n2ncc(C(O)(c3ccccc3)c3ccccc3)n2)CC1 | -3.66%
COc1cc(C(N)=O)nc(-c2ccccn2)c1O | -19.2%
CCNC(=O)Nc1ccc(-c2nc3c(c(N4CCOCC4C)n2)CCN(C2COC2)C3)cc1 (centres undefined) | 4.04%
CC(=O)O[C@@H]1CC2C(C)(C)C(=O)C=C[C@]2(C)C2CC[C@@]3(C)[C@H](c4ccoc4)OC(=O)[C@H]4O[C@]43[C@@]21C (some centres undefined) | -6.99% [at 57.7 µM]
CC(=O)O[C@H]1C[C@H](OC(C)=O)[C@]2(C)[C@H](CC[C@@]34O[C@@H]3C3=C(C)C(=O)O[C@@H]3C[C@H]42)C1(C)C | -2.86% [at 57.7 µM]
O=S(=O)(NCc1ccccn1)c1ccc(Br)c2ccccc12 | 1.24%
CC1OC(=O)C[C@@H]2C(C(=O)O)=CO[C@@H](O[C@H]3O[C@H](CO)[C@@H](O)[C@H](O)[C@H]3O)[C@H]12 (some centres undefined) | -1.31% [at 57.7 µM]
COC1C(O)C(OC2CCC3(C)C(CCC45CCC6C7(COC(=O)C7)OC4(O)C6(C)CCC35)C2)OC(C)C1OC1OC(CO)C(OC2OC(CO)C(O)C(O)C2O)C(O)C1O (centres undefined) | 1.46% [at 30.2 µM]
O=C(Nc1ccnc(NC(=O)C2CC2)c1)c1c(Cl)cccc1Cl | -0.791%
CC(=O)O[C@@H]1C[C@]2(C)[C@@]3(CCC4[C@@]5(C)CC[C@H](O[C@@H]6O[C@H](C(=O)O)[C@@H](O)[C@H](OC7OC(CO)C(O)C(O)[C@H]7O[C@@H]7O[C@@H](C)[C@H](O)[C@@H](O)[C@H]7O[C@@H]7OC[C@](O)(CO)[C@H]7O)[C@H]6OC6OC(CO)C(O)C(O)C6O)C(C)(C)C5CC[C@]42C)OC[C@@]12CCC(C)(C)CC23 (some centres undefined) | -0.726% [at 12.4 µM]
Cc1cc2ncc(C(=O)NCC(C)(C)NCC(=O)N3CCC[C@H]3C#N)cn2n1 | -9.89%
CC(=O)O[C@@H]1C2=C(O)C(=O)[C@](C)(OC(C)=O)C(=O)C2=CO[C@@]12O[C@@H](C)CC[C@H]2OC(C)=O | -13.9% [at 57.7 µM]
COc1ccc(S(=O)(=O)n2cnc3cc(C)c(C)cc32)cc1 | -2.76%
COc1ccc([C@H]2Cc3cccc(O)c3C(=O)O2)cc1OC | 2.67%
C/C=C(/C)C(=O)O[C@H]1[C@H](OC(=O)/C(C)=C\C)[C@@]23C(CC1(C)C)[C@]1(CCC4[C@@]5(C)CC[C@H](O[C@@H]6O[C@H](C(=O)O)[C@@H](O)[C@H](O[C@@H]7O[C@H](CO)[C@H](O)[C@H](O)[C@H]7O[C@@H]7O[C@@H](C)[C@H](O)[C@@H](O)[C@H]7O[C@@H]7OC[C@@H](O)[C@H](O)[C@H]7O)[C@H]6O[C@@H]6O[C@H](CO)[C@H](O)[C@H](O)[C@H]6O)C(C)(C)C5CC[C@@]4(C)[C@]1(C)C[C@H]2O)O[C@H]3O (some centres undefined) | -2.7% [at 12.4 µM]
CCOc1ccc(-n2c([C@@H](C)N(Cc3cccnc3)C(=O)Cc3ccc(OC(F)(F)F)cc3)nc3ncccc3c2=O)cc1 | -12.1%
CNC(C)C(=O)NC(C(=O)N1CCCC1C(=O)Nc1snnc1-c1ccccc1)C1CCCCC1 (centres undefined) | 7.54%
CCC/C=C/c1cc2c(C=O)c(O)c(CC=C(C)C)cc2o1 | -14.8%
